Screens deposited in PubChem BioAssay by National Center for Advancing Translational Sciences (NCATS).
This is a sample that favours compounds with a hit; in the whole collection about 1.1% have one here.
BCR signal inh = blocks chronic active B-cell receptor signaling; ABC-DLBCL IkBa-CBG/CBR reporter, luminescence ratio, 4 h; Potency, µM (highest dose often 46.1 µM), inactives show at the top dose activity change, negative = inhibition, most hits filed as inhibitors; 0.05% of 340,000 active; AID 493014; active = well fitted inhibition curve with a large enough effect in the signal ratio, with a control signal flat, not every such curve was filed as active; inconclusive = small, poorly fitted or top-dose-only effect, or effect the other way, or a change in a side signal; the % refers to the signal ratio;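 also: plate controls were basal doxycycline-induced cells for no effect and cells given 10 µM MG132 for full effect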
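Doxycycline induced both beetle luciferases in TMD8 lymphoma cells; IKK-driven degradation limits the IkappaBalpha-fused green signal, while red luminescence normalises for cell number and nonspecific effects. Compounds tested up to 46 uM, 4 hrs.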
12-LOX inh = inhibitors of human 12S-lipoxygenase ALOX12. P18054. purified 12hLO, xylenol orange hydroperoxide absorbance. Potency, µM (highest dose often 108 µM), inactives show at the top dose activity change, negative = inhibition, most hits filed as inhibitors. 1.1% of 580,000 active. AID 1671190; also: % is scaled to controls: 0 for no effect and ±100 for the full control effect
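Purified human 12hLO at 150 nM in 25 mM Hepes, 0.01% Triton X-100, pH 7.0, preincubated 15 min at room temperature with compound. Reaction started with 40 uM arachidonic acid, 30 min at room temperature. Hydroperoxide measured by Fe-xylenol orange, 573/405 nm absorbance ratio.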
Anesthetic bind = binds horse apoferritin like a general anesthetic | apoferritin/1-aminoanthracene competitive binding, fluorescence | AID 485281 | P02791 | Potency, µM (series often up to 77.5 µM), inactives show at the top dose activity change, negative = displacement, usual class: inhibitors | 0.074% of 350,000 active; also: % is scaled to controls: 0 for no effect and ±100 for the full control effect; nearly all actives have a fitted effect of over 20% in size
Target sequence (P02791 2-175 limits assumed): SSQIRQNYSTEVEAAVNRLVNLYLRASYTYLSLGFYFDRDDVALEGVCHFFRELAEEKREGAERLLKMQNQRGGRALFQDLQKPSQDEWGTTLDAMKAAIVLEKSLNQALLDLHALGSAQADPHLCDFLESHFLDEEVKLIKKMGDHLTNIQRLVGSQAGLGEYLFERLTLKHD
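10 uM apoferritin + 50% sat. 1-AMA, PBS; cpd 10 min RT; Ex380/Em535 endpoint; normalized to free probe vs complex; 4-param Hill fit; propofol titration as pos. ctrl.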
Glioma ERSR ind = inducers of ER stress response in human glioma cells | U87-MG GRP78 promoter luciferase reporter, 16 h | Potency, µM, inactives show at the top dose activation, most hits filed as activators | 0.02% of 420,000 active | AID 602332; also: series mostly up to about 76 µM; % of control where 0% means no effect; nearly all actives have a fitted effect of over 35% in size
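ERSR induction read as luciferase luminescence (Bright-Glo, 10 min at room temperature) in stably transfected human U87-MG glioma cells exposed to compounds for 16 h, using GRP78 as sensor.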
Starred values were filed as active, the others as inactive; u = inconclusive; x = no result shown; ! = not confirmed by another sample. Unless noted, calls follow the shape of the dose curve; as a rule, active = well fitted curve in the direction sought with a large enough effect; inconclusive = small, poorly fitted or top-dose-only effect, or another doubt; inactive = no such curve, though single readings can be large; an effect the other way counts as inactive or inconclusive. Potency is read from the fitted curve at half-maximal effect.

SMILES	BCR signal inh	12-LOX inh	Anesthetic bind	Glioma ERSR ind
COc1ccc(C2C(C(=O)OCC3CCCO3)=C(C)NC3=C2C(=O)CC(c2ccco2)C3)cc1O (configuration not stated)	-8%	8.9µM*	-22%	-5%
CCOC(=O)C1C(=O)C=C(c2ccc(F)cc2)CC1c1c(F)cccc1Cl (configuration not stated)	x	-26%	x	x
CCSc1oc(-c2ccco2)nc1S(=O)(=O)c1ccc(F)cc1	u	28µM*!	2%	-2%
N#CCCn1cc(/C=N/NC(N)=S)c(-c2ccccc2)n1	5%	25µM*	1%	-3%
COc1ccc(CNC(=S)NCc2ccc(Cl)cc2)cc1OC	0%	50µM*	-16%	0%
O=[N+]([O-])c1ccc(S(=O)(=O)NN=Cc2ccc(Cl)c(Cl)c2)cc1	x	18µM*	x	-3%
O=C(COC(=O)c1ccccc1Sc1ccc(C(F)(F)F)cc1[N+](=O)[O-])NC12CC3CC(CC(C3)C1)C2	x	-4%	x	x
COc1ccc(CN2CCN(Cc3cccc(OC)c3OC)CC2)cc1	x	0.45µM*	x	x
COc1ccc(Cl)cc1-c1ccc2c(c1)C(=O)N1C[C@@H](NS(=O)(=O)c3ccc(F)cc3)C[C@H]1C(=O)N2	x	9%	x	x
O=C(CCN1CCC(c2ccccc2)C1)c1cccc2ccccc12 (configuration not stated)	x	25µM*	x	x
COc1ccc(CN2CCNC(=O)C2CC(=O)NCCC2=CCCCC2)c(F)c1 (configuration not stated)	1%	11µM*	-6%	-5%
CC(NC(=O)C1CCN(CCOc2ccc(Cl)cc2)CC1)c1cccc2ccccc12 (configuration not stated)	x	22µM*	x	-6%
COc1ccc(C2CC(c3cccc(Br)c3)=NN2c2ccc(S(N)(=O)=O)cc2)cc1 (configuration not stated)	u	u	x	-10%
Cc1ccc(Nc2n[nH]c(=S)s2)c(C)c1	x	25µM*	x	0%
S=C(c1ccc(-c2ccccc2Cl)o1)N1CCCCC1	u	u	u	6%
CCN(CC)/C(Sc1ccccc1)=C(\C(Cl)=C(Cl)Cl)[N+](=O)[O-]	0%	-18%	-7%	-3%
CC[n+]1c(/C=C/c2ccc(OC(C)=O)c(OC)c2)ccc2ccccc21	u	u	126%	3%
O=C1CCCN1CCCNC(=S)Nc1ccccc1	0%	28µM*	11%	-3%
S=C(NCc1ccco1)Nc1ccc(Oc2ccccc2)cc1	u	45µM*	-11%	5%
CCCCN(Cc1ccccc1)c1ccc(NS(=O)(=O)c2ccc(C(C)(C)C)cc2)cc1C(=O)O	x	14µM*	x	x
COC(=O)c1sc(=S)sc1C(=O)OC	-6%	45µM*	-21%	0%
Cn1c(-c2ccccc2)cnc1NCc1cccc([N+](=O)[O-])c1	-1%	54%	-12%	8%
Cc1ccc(-c2cc3ccccn3c2C=O)cc1C	x	16µM*	x	x
CCc1cccc2c(C(=O)CN3CCC(C(=O)N4CCCC4)CC3)c[nH]c12	x	-2%	x	x
ClCCn1c(CCl)nc2ccc(Cl)cc21	x	10µM*	x	-5%
SMILES	BCR signal inh	12-LOX inh	Anesthetic bind	Glioma ERSR ind
COc1ccc2[nH]cc(CCNc3ccnc(-c4cccc(C#N)c4)n3)c2c1	x	-22%	x	-3%
Cc1c(Cl)sn(-c2ccc(Cl)cc2)c1=O	u	4.5µM*	-19%	-13%
CN(C)c1ccc(/C=C/c2cc[n+](C)cc2)cc1	u	1µM*	-21%	-3%
Brc1ccc(-c2csc3ncnc(Sc4nnc(C5CC5)o4)c23)cc1	x	10%	x	x
COc1ccc(C(=O)OCc2ccc(Br)cc2)cc1OC	x	23%	x	x
CCc1nnc(NC(=O)C(NS(=O)(=O)c2ccc3c(c2)OCCO3)C(C)C)s1 (configuration not stated)	0%	35µM*	-14%	3%
CCc1cccc2c(C(=O)C(=O)Nc3ccc4c(c3)OCCO4)c[nH]c12	x	27%	x	x
CCc1ccc(S(=O)(=O)NC(=S)Nc2ccccc2)cc1	-1%	45µM*	-9%	-1%
COc1ccccc1-c1cc(N2CCN(c3ccccn3)CC2)c2onc(C)c2n1	x	89µM*	x	x
Cc1ccc(S(=O)(=O)c2nc(-c3ccco3)oc2SCC(C)C)cc1	x	u	-12%	-4%
CCOc1ccc(-c2ccc(C#N)c(SCC(=O)Nc3ccc(F)cc3)n2)cc1	x	-9%	x	x
Nc1nc(-c2cccc(Br)c2)cs1	12%	u	32µM*	6%
O=[N+]([O-])c1cccc(SSc2cccc([N+](=O)[O-])c2)c1	x	2.5µM*	x	-3%
CCOc1ccc2nc(NC(=O)CSc3nc(-c4ccccc4)c(C#N)c(=O)[nH]3)sc2c1	u	u	-5%	19%
Cc1cc(C)nc(SCC(=O)Nc2ccccc2C(N)=O)n1	x	50µM*	x	x
CCN=c1scc(-c2cccs2)n1/N=C/c1cc(OC)ccc1O	u	-14%	54%	-2%
C/C(=N\NC(=S)NCc1ccccc1)c1ccc(C(C)(C)C)cc1	u	35µM*	-11%	12%
Cc1cc(C(F)(F)F)nc(SC(C(=O)O)c2ccccc2)n1 (configuration not stated)	x	11µM*	x	x
COc1cc2c(c(OC)c1OC)-c1ccc(NC(=O)c3ccccc3)c(=O)cc1[C@@H](NC(C)=O)CC2	22µM*	-17%	-16%	-3%
O=C(O)C(c1ccccc1)N1C(=O)/C(=C\c2ccc(-c3ccc(Br)cc3)o2)SC1=S (configuration not stated)	2%	6.3µM*	-12%	0%
O=c1c2ccccc2sn1-c1ccc(S(=O)(=O)N2CCCC2)cc1	-2%	-78%	-1%	2%
Clc1ccc(CN2CCCCCCC2)cc1	-5%	u	-1%	-1%
COc1ccc(N2C(=O)S[C@@H]3CS(=O)(=O)C[C@@H]32)cc1	0%	28%	-3%	-5%
O=c1c(-c2ccc([N+](=O)[O-])cc2)coc2c(O)c(O)ccc12	6%	6.3µM*	-6%	1%
CCNC(=S)N/N=C/c1cn(Cc2ccc(F)cc2)c2ccccc12	-7%	40µM*	0%	-4%
SMILES	BCR signal inh	12-LOX inh	Anesthetic bind	Glioma ERSR ind
O=[N+]([O-])c1ccc2c(c1)/C(=N\O)c1ccccc1-2	u	218%	-5%	-1%
COc1ccc(/C=N/NC(=O)c2ccc(CSc3nc(C)cc(C)n3)cc2)c(OC)c1OC	-3%	-7%	0%	-3%
O=C(COc1ccc(F)cc1)N1CCC2(CC1)NC(=O)N(c1ccccc1Cl)N2	x	1.4µM*	x	x
O=C1NC(c2ccccc2)=N/C1=C/c1ccco1	4%	u	-13%	3%
O=C(Cc1ccc2c(c1)OCO2)OCc1ccc2c(c1)OCO2	x	-31%	x	x
Cc1cc(C)c2nc(NNC(=O)c3ccc(S(=O)(=O)N4CCCCC4)cc3)sc2c1	-3%	10µM*	u	-2%
COC(=O)c1ccc(Oc2coc3cc(OC(=O)c4cccs4)ccc3c2=O)cc1	x	-4%	x	x
C#CCOc1c(Cl)cc(/C=C2/C(=O)ON=C2C)cc1OC	4%	28µM*	-10%	-5%
CCCCCn1c(CCC(=O)NCc2cccc(OC)c2)nc2c1c(=O)[nH]c(=O)n2CCCC	x	2%	x	x
